# Results: publication PMC11062922 (Nature Chemical Biology, 2023)
# Where two headings read alike, the source gives them in different places.
# Assays:
# ATM = tested on: ATM; set-up: species or system human, MV4-11 + K-562 + COLO205 + SK-N-BE2 + OVCAR-8; conditions: read-out: apparent Kd, compound concentrations: 100 nM and 1000 nM (sheet 'Samples'), n = 1
# CLK4 = tested on: CLK4; set-up: species or system human, MV4-11 + K-562 + COLO205 + SK-N-BE2 + OVCAR-8; conditions: read-out: apparent Kd; compound concentrations: 100 nM and 1000 nM (sheet 'Samples'), CATDS: 0.213944296498185; n = 1
# CSNK1A1 = tested on: CSNK1A1; set-up: species or system human, MV4-11 + K-562 + COLO205 + SK-N-BE2 + OVCAR-8; conditions: read-out: apparent Kd; compound concentrations: 100 nM and 1000 nM (sheet 'Samples'), CATDS: 0.24083982314133201; n = 1
# CSNK1D = tested on: CSNK1D; set-up: species or system human, MV4-11 + K-562 + COLO205 + SK-N-BE2 + OVCAR-8; conditions: read-out: apparent Kd, compound concentrations: 100 nM and 1000 nM (sheet 'Samples'), n = 1
# AKT3 = tested on: AKT3; set-up: species or system human, MV4-11 + K-562 + COLO205 + SK-N-BE2 + OVCAR-8; conditions: read-out: apparent Kd, n = 1
# EPHB4 = tested on: EPHB4; set-up: species or system human, MV4-11 + K-562 + COLO205 + SK-N-BE2 + OVCAR-8; conditions: read-out: apparent Kd; compound concentrations:100 nM and 1000 nM (sheet 'Samples'); n = 1
# ERCC2 = tested on: ERCC2; set-up: species or system human, MV4-11 + K-562 + COLO205 + SK-N-BE2 + OVCAR-8; conditions: read-out: apparent Kd; compound concentrations:100 nM and 1000 nM (sheet 'Samples'); n = 1
# FER = tested on: FER; set-up: species or system human, MV4-11 + K-562 + COLO205 + SK-N-BE2 + OVCAR-8; conditions: read-out: apparent Kd; compound concentrations:100 nM and 1000 nM (sheet 'Samples'); n = 1
# PTK2B = tested on: PTK2B; set-up: species or system human, MV4-11 + K-562 + COLO205 + SK-N-BE2 + OVCAR-8; conditions: read-out: apparent Kd; compound concentrations:100 nM and 1000 nM (sheet 'Samples'); n = 1
# TNK1 = tested on: TNK1; set-up: species or system human, MV4-11 + K-562 + COLO205 + SK-N-BE2 + OVCAR-8; conditions: read-out: apparent Kd; compound concentrations:100 nM and 1000 nM (sheet 'Samples'); n = 1
# TNK2 = tested on: TNK2; set-up: species or system human, MV4-11 + K-562 + COLO205 + SK-N-BE2 + OVCAR-8; conditions: read-out: apparent Kd; compound concentrations:100 nM and 1000 nM (sheet 'Samples'); n = 1
# AURKB = tested on: AURKB; set-up: species or system human, MV4-11 + K-562 + COLO205 + SK-N-BE2 + OVCAR-8; conditions: read-out: apparent Kd; compound concentrations:100 nM and 1000 nM (sheet 'Samples'); n = 1
# BMP2K = tested on: BMP2K; set-up: species or system human, MV4-11 + K-562 + COLO205 + SK-N-BE2 + OVCAR-8; conditions: read-out: apparent Kd; compound concentrations:100 nM and 1000 nM (sheet 'Samples'); n = 1
# CSNK2A1;CSNK2A3 = tested on: CSNK2A1;CSNK2A3; set-up: species or system human, MV4-11 + K-562 + COLO205 + SK-N-BE2 + OVCAR-8; conditions: read-out: apparent Kd; compound concentrations:100 nM and 1000 nM (sheet 'Samples'); n = 1
# CSNK2A2 = tested on: CSNK2A2; set-up: species or system human, MV4-11 + K-562 + COLO205 + SK-N-BE2 + OVCAR-8; conditions: read-out: apparent Kd; compound concentrations:100 nM and 1000 nM (sheet 'Samples'); n = 1
# JAK1 = tested on: JAK1; set-up: species or system human, MV4-11 + K-562 + COLO205 + SK-N-BE2 + OVCAR-8; conditions: read-out: apparent Kd; compound concentrations:100 nM and 1000 nM (sheet 'Samples'); n = 1
# Q6ZSR9 = Q6ZSR9 (human, UniProt Q6ZSR9); set-up: species or system MV4-11 + K-562 + COLO205 + SK-N-BE2 + OVCAR-8; conditions: read-out: apparent Kd; compound concentrations:100 nM and 1000 nM (sheet 'Samples'); n = 1
# Chain of Q6ZSR9 (Q6ZSR9 whole entry, looked up): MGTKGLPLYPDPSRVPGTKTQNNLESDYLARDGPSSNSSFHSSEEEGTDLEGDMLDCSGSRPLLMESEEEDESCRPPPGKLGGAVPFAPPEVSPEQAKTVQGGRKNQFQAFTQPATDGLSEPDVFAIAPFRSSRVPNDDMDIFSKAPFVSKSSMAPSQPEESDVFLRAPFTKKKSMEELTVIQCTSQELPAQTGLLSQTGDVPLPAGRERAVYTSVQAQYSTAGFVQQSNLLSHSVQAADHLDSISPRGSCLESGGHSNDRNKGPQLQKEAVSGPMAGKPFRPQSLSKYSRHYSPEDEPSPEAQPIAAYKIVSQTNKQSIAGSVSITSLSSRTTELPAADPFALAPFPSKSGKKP
# GSK3A = tested on: GSK3A; set-up: species or system human, MV4-11 + K-562 + COLO205 + SK-N-BE2 + OVCAR-8; conditions: read-out: apparent Kd; compound concentrations: 100 nM and 1000 nM (sheet 'Samples'), CATDS: 0.228409862678119; n = 1
# MTHFD1 = tested on: MTHFD1; set-up: species or system human, MV4-11 + K-562 + COLO205 + SK-N-BE2 + OVCAR-8; conditions: read-out: apparent Kd; compound concentrations: 100 nM and 1000 nM (sheet 'Samples'), CATDS: 0.40947747984703597; n = 1
# CDC42BPG = tested on: CDC42BPG; set-up: species or system human, MV4-11 + K-562 + COLO205 + SK-N-BE2 + OVCAR-8; conditions: read-out: apparent Kd; compound concentrations: 100 nM and 1000 nM (sheet 'Samples'), CATDS: 9.9527078318265502E-2; n = 1
# DCTPP1 = tested on: DCTPP1; set-up: species or system human, MV4-11 + K-562 + COLO205 + SK-N-BE2 + OVCAR-8; conditions: read-out: apparent Kd; compound concentrations: 100 nM and 1000 nM (sheet 'Samples'), CATDS: 8.8490675480642905E-2; n = 1
# DDR2 = tested on: DDR2; set-up: species or system human, MV4-11 + K-562 + COLO205 + SK-N-BE2 + OVCAR-8; conditions: read-out: apparent Kd; compound concentrations: 100 nM and 1000 nM (sheet 'Samples'), CATDS: 8.0656162840652496E-2; n = 1
# FLT3 = tested on: FLT3; set-up: species or system human, MV4-11 + K-562 + COLO205 + SK-N-BE2 + OVCAR-8; conditions: read-out: apparent Kd; compound concentrations: 100 nM and 1000 nM (sheet 'Samples'), CATDS: 8.7421379442902306E-2; n = 1
# IRAK4 = tested on: IRAK4; set-up: species or system human, MV4-11 + K-562 + COLO205 + SK-N-BE2 + OVCAR-8; conditions: read-out: apparent Kd; compound concentrations: 100 nM and 1000 nM (sheet 'Samples'), CATDS: 7.99000406569913E-2; n = 1
# MYLK3 = tested on: MYLK3; set-up: species or system human, MV4-11 + K-562 + COLO205 + SK-N-BE2 + OVCAR-8; conditions: read-out: apparent Kd; compound concentrations: 100 nM and 1000 nM (sheet 'Samples'), CATDS: 0.35041871443296002; n = 1
# PIM2 = tested on: PIM2; set-up: species or system human, MV4-11 + K-562 + COLO205 + SK-N-BE2 + OVCAR-8; conditions: read-out: apparent Kd; compound concentrations: 100 nM and 1000 nM (sheet 'Samples'), CATDS: 8.1354023438197698E-2; n = 1
# PRKAG1 = tested on: PRKAG1; set-up: species or system human, MV4-11 + K-562 + COLO205 + SK-N-BE2 + OVCAR-8; conditions: read-out: apparent Kd; compound concentrations: 100 nM and 1000 nM (sheet 'Samples'), CATDS: 8.6524001120503097E-2; n = 1
# TNIK = tested on: TNIK; set-up: species or system human, MV4-11 + K-562 + COLO205 + SK-N-BE2 + OVCAR-8; conditions: read-out: apparent Kd; compound concentrations: 100 nM and 1000 nM (sheet 'Samples'), CATDS: 9.2286016750468006E-2; n = 1
# AKT2 = tested on: AKT2; set-up: species or system human, MV4-11 + K-562 + COLO205 + SK-N-BE2 + OVCAR-8; conditions: read-out: apparent Kd; compound concentrations: 100 nM and 1000 nM (sheet 'Samples'), CATDS: 0.183770633421974; n = 1
# DYNC1LI1 = tested on: DYNC1LI1; set-up: species or system human, MV4-11 + K-562 + COLO205 + SK-N-BE2 + OVCAR-8; conditions: read-out: apparent Kd; compound concentrations: 100 nM and 1000 nM (sheet 'Samples'), CATDS: 0.215188969129953; n = 1
# MAPK14 = tested on: MAPK14; set-up: species or system human, MV4-11 + K-562 + COLO205 + SK-N-BE2 + OVCAR-8; conditions: read-out: apparent Kd, compound concentrations: 100 nM and 1000 nM (sheet 'Samples'), n = 1
# NQO1 = tested on: NQO1; set-up: species or system human, MV4-11 + K-562 + COLO205 + SK-N-BE2 + OVCAR-8; conditions: read-out: apparent Kd; compound concentrations: 100 nM and 1000 nM (sheet 'Samples'), CATDS: 0.18936127019719301; n = 1
# MAPK10 = tested on: MAPK10; set-up: species or system human, MV4-11 + K-562 + COLO205 + SK-N-BE2 + OVCAR-8; conditions: read-out: apparent Kd; compound concentrations: 100 nM and 1000 nM (sheet 'Samples'), CATDS: 0.16061628875685399; n = 1
# MAPK9 = tested on: MAPK9; set-up: species or system human, MV4-11 + K-562 + COLO205 + SK-N-BE2 + OVCAR-8; conditions: read-out: apparent Kd; compound concentrations: 100 nM and 1000 nM (sheet 'Samples'), CATDS: 0.111534825966063; n = 1
# NLK = tested on: NLK; set-up: species or system human, MV4-11 + K-562 + COLO205 + SK-N-BE2 + OVCAR-8; conditions: read-out: apparent Kd; compound concentrations: 100 nM and 1000 nM (sheet 'Samples'), CATDS: 0.289538211789438; n = 1
# PRKCQ = tested on: PRKCQ; set-up: species or system human, MV4-11 + K-562 + COLO205 + SK-N-BE2 + OVCAR-8; conditions: read-out: apparent Kd; compound concentrations: 100 nM and 1000 nM (sheet 'Samples'), CATDS: 0.10805556024324001; n = 1
# PRKCZ = tested on: PRKCZ; set-up: species or system human, MV4-11 + K-562 + COLO205 + SK-N-BE2 + OVCAR-8; conditions: read-out: apparent Kd; compound concentrations: 100 nM and 1000 nM (sheet 'Samples'), CATDS: 0.11125426430481999; n = 1
# [1] = compound concentrations:100 nM and 1000 nM (sheet 'Samples')
smiles,measurement,setting,value
Cc1nc2sc3c(N)ncnc3c2c(C)c1C [RO4241984-000],potency estimated from few doses,ATM; CATDS: 0.46387822436217502,322 nM
same,potency estimated from few doses,CLK4,1410 nM
same,potency estimated from few doses,CSNK1A1,1060 nM
same,potency estimated from few doses,CSNK1D; CATDS: 0.19928215700528701,1710 nM
O=C(Nc1c(F)cccc1F)c1cc(C(=O)c2ccccc2F)c[nH]1 [GSK1326180A],potency estimated from few doses,AKT3; [1],1080 nM
same,potency estimated from few doses,EPHB4,1310 nM
same,potency estimated from few doses,ERCC2,984 nM
same,potency estimated from few doses,FER,920 nM
same,potency estimated from few doses,PTK2B,1070 nM
same,potency estimated from few doses,TNK1,870 nM
same,potency estimated from few doses,TNK2,898 nM
NC(=O)Nc1sc(-c2ccc(F)cc2)cc1C(N)=O [GW789449X],potency estimated from few doses,AKT3; [1],1830 nM
same,potency estimated from few doses,AURKB,1310 nM
same,potency estimated from few doses,BMP2K,1260 nM
same,potency estimated from few doses,CSNK2A1;CSNK2A3,1730 nM
same,potency estimated from few doses,CSNK2A2,1130 nM
same,potency estimated from few doses,JAK1,711 nM
same,potency estimated from few doses,Q6ZSR9,1370 nM
Cn1cc(C2=C(c3cn(C)c4cc(C(N)=O)ccc34)C(=O)NC2=O)c2ccccc21 [RO0319317-000],potency estimated from few doses,ATM; CATDS: 0.45876429377403,142 nM
same,potency estimated from few doses,GSK3A,860 nM
same,potency estimated from few doses,MTHFD1,175 nM
NS(=O)(=O)c1cccc(N/C=C2\C(=O)Nc3ccccc32)c1 [GW275616X],potency estimated from few doses,ATM; CATDS: 0.21008347624398099,294 nM
same,potency estimated from few doses,CDC42BPG,1200 nM
same,potency estimated from few doses,DCTPP1,1600 nM
same,potency estimated from few doses,DDR2,2060 nM
same,potency estimated from few doses,FLT3,1650 nM
same,potency estimated from few doses,IRAK4,2110 nM
same,potency estimated from few doses,MYLK3,137 nM
same,potency estimated from few doses,PIM2,2010 nM
same,potency estimated from few doses,PRKAG1,1690 nM
same,potency estimated from few doses,TNIK,1440 nM
CSc1nccc(-c2c(-c3ccc(F)cc3)ncn2CCCN2CCOCC2)n1.Cl [SB-217146-A],potency estimated from few doses,AKT2,2140 nM
same,potency estimated from few doses,CSNK1D; CATDS: 0.20295054988008099,1740 nM
same,potency estimated from few doses,DYNC1LI1,1560 nM
same,potency estimated from few doses,MAPK14; CATDS: 0.21262407645477699,1590 nM
same,potency estimated from few doses,NQO1,2010 nM
O=c1c(Oc2ccc(F)cc2F)cc2cnc(NC3CCOCC3)nc2n1C1CC1 [RO4399247-000],potency estimated from few doses,"AKT3; compound concentrations: 100 nM and 1000 nM (sheet 'Samples'), CATDS: 0.120130462725208",1390 nM
same,potency estimated from few doses,MAPK10,690 nM
same,potency estimated from few doses,MAPK14; CATDS: 0.26404764630767302,279 nM
same,potency estimated from few doses,MAPK9,1740 nM
same,potency estimated from few doses,NLK,242 nM
same,potency estimated from few doses,PRKCQ,1930 nM
same,potency estimated from few doses,PRKCZ,1750 nM
